Source: the supplement of paper PMC13380429

Test system: Vero E6 infected with SARS-CoV-2
Test: SARS-CoV-2 infection rate relative to infected DMSO; higher = more infection, active = 60 or less
Conditions: 24 h

Structure (SMILES) | SARS-CoV-2 infection rate
COC1CCN(C(=O)c2cc(Cc3n[nH]c(=O)c4ccccc34)ccc2F)CC1 (10 µM) | 103% (inactive)
COc1cc(OC)cc(N(CCNC(C)C)c2ccc3ncc(-c4cnn(C)c4)nc3c2)c1 [erdafitinib] (0.833333 µM) | 108% (inactive)
O=C(O)Cc1sc(-c2ccccc2)nc1-c1ccc(Cl)cc1 [fentiazac] (10 µM) | 100% (inactive)
C[C@]1(Cn2ccnn2)[C@H](C(=O)O)N2C(=O)C[C@H]2S1(=O)=O [tazobactam] (10 µM) | 108% (inactive)
CCOC(=O)[C@H](CCc1ccccc1)N[C@@H](C)C(=O)N1Cc2ccccc2C[C@H]1C(=O)O [quinapril] (10 µM) | 109% (inactive)
CCC(=O)O[C@H]1CC[C@H]2[C@@H]3CCC4=CC(=O)CC[C@]4(C)[C@H]3CC[C@]12C (10 µM) | 110% (inactive)
CCCC[C@@]1(C2CCCC2)Cc2cc(OCCCC(=O)O)c(Cl)c(Cl)c2C1=O (10 µM) | 92.5% (inactive)
C=CC1=C(C(=O)O)N2C(=O)[C@@H](NC(=O)/C(=N\O)c3csc(N)n3)[C@H]2SC1 [cefdinir] (10 µM) | 107% (inactive)
Nc1nc(O)c2ncn(CCC(CO)CO)c2n1 [penciclovir] (10 µM) | 93.5% (inactive)
CO[C@H]1CC[C@H](N2C(=O)CNc3ncc(-c4ccc(C(C)(C)O)nc4)nc32)CC1 (0.833333 µM) | 82.5% (inactive)
CCC(CC)COC(=O)[C@H](C)N[P@](=O)(OC[C@H]1O[C@@](C#N)(c2ccc3c(N)ncnn23)[C@H](O)[C@@H]1O)Oc1ccccc1 [Remdesivir] (10 µM) | 26% (active)
